In PubChem BioAssay AID1159580 (chemical genetic matrix, 2015):
The campaign covered roughly 5,500 compounds. About 2,000 (36%) were called active. Another 18% or so got no clear call; they are omitted. Rule as the data show it: active = normalized growth mostly below about 0.91 (no sharp cut-off); inconclusive = no clear call, values can overlap the other calls; inactive = mostly above about 0.92. The list shows a part of the results.

Assay: chemical genetic growth profiling, strain panel (AID 1159580);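 also: tested at 20 µM; growth read once vehicle control cultures reached saturation at 30 °C; 1 = growth at the plate median or of vehicle wells; lower values mean less growth of the strain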
Conditions: growth OD

Measured: normalized growth

CCN(CC)CCOc1ccc(/C(=C(\Cl)c2ccccc2)c2ccccc2)cc1
inactive: S. cerevisiae deletion strains, locus YKL009W, strain mrt4, hits give low values 0.917 | S. cerevisiae deletion strains, locus YKL068W, hits give low values 1.01 | S. cerevisiae deletion strains, locus YLR113W, strain HOG1, hits give low values 0.925 | S. cerevisiae deletion strains, locus YLR262C, strain YPT6 (second series), hits give low values 0.933 | S. cerevisiae deletion strains, locus YNL183C, strain NPR1, hits give low values 0.92 | S. cerevisiae deletion strains, locus YNL250W, strain rad50, hits give low values 0.922 | S. cerevisiae deletion strains, locus YNL271C, strain bni1, hits give low values 0.962 | S. cerevisiae deletion strains, locus YNL298W, strain CLA4, hits give low values 0.914 | S. cerevisiae deletion strains, locus YNL322C, strain KRE1 (second series), hits give low values 1.02 | S. cerevisiae deletion strains, locus YOR231W, strain MKK1, hits give low values 0.946 | S. cerevisiae deletion strains, locus YPL256C, strain CLN2, hits give low values 0.939 | S. cerevisiae deletion strains, locus YPR141C, strain kar3, hits give low values 1.03
active: S. cerevisiae deletion strains, locus YKL160W, strain elf1, hits give low values 0.195 | S. cerevisiae deletion strains, locus YKL190W, strain CNB1, hits give low values 0.0469 | S. cerevisiae deletion strains, locus YKR001C, strain vps1, hits give low values 0.0607 | S. cerevisiae deletion strains, locus YKR026C, strain gcn3, hits give low values 0.209 | S. cerevisiae deletion strains, locus YKR091W, strain srl3, hits give low values 0.171 | S. cerevisiae deletion strains, locus YLL001W, strain dnm1, hits give low values 0.108 | S. cerevisiae deletion strains, locus YLL026W, hits give low values 0.0855 | S. cerevisiae deletion strains, locus YLL041C, strain sdh2, hits give low values 0.129 | S. cerevisiae deletion strains, locus YLR027C, strain aat2, hits give low values 0.093 | S. cerevisiae deletion strains, locus YLR039C, strain RIC1, hits give low values 0.099 | S. cerevisiae deletion strains, locus YLR058C, strain SHM2, hits give low values 0.0491 | S. cerevisiae deletion strains, locus YLR102C, strain apc9, hits give low values 0.0621 | S. cerevisiae deletion strains, locus YLR221C, strain rsa3, hits give low values 0.104 | S. cerevisiae deletion strains, locus YLR258W, strain gsy2, hits give low values 0.0916 | S. cerevisiae deletion strains, locus YLR262C, strain YPT6, hits give low values 0.1 | S. cerevisiae deletion strains, locus YLR268W, strain sec22, hits give low values 0.0697 | S. cerevisiae deletion strains, locus YLR320W, strain mms22, hits give low values 0.182 | S. cerevisiae deletion strains, locus YLR330W, strain CHS5, hits give low values 0.0524 | S. cerevisiae deletion strains, locus YLR342W, strain FKS1 (second series), hits give low values 0.066 | S. cerevisiae deletion strains, locus YLR342W, strain FKS1, hits give low values 0.156 | S. cerevisiae deletion strains, locus YLR357W, strain rsc2, hits give low values 0.175 | S. cerevisiae deletion strains, locus YLR370C, strain arc18, hits give low values 0.0727 | S. cerevisiae deletion strains, locus YLR371W, strain rom2, hits give low values 0.0621 | S. cerevisiae deletion strains, locus YLR384C, strain iki3, hits give low values 0.714 | S. cerevisiae deletion strains, locus YLR418C, strain cdc73, hits give low values 0.0928 | S. cerevisiae deletion strains, locus YML016C, strain PPZ1, hits give low values 0.0474 | S. cerevisiae deletion strains, locus YML032C, strain rad52, hits give low values 0.0749 | S. cerevisiae deletion strains, locus YML120C, strain ndi1, hits give low values 0.121 | S. cerevisiae deletion strains, locus YML124C, strain tub3, hits give low values 0.0612 | S. cerevisiae deletion strains, locus YMR058W, strain fet3, hits give low values 0.0872 | S. cerevisiae deletion strains, locus YMR078C, strain ctf18, hits give low values 0.0745 | S. cerevisiae deletion strains, locus YMR125W, strain sto1, hits give low values 0.17 | S. cerevisiae deletion strains, locus YMR129W, hits give low values 0.129 | S. cerevisiae deletion strains, locus YMR205C, strain PFK2, hits give low values 0.145 | S. cerevisiae deletion strains, locus YMR223W, strain ubp8, hits give low values 0.0648 | S. cerevisiae deletion strains, locus YMR231W, strain pep5, hits give low values 0.0748 | S. cerevisiae deletion strains, locus YMR263W, strain SAP30, hits give low values 0.0606 | S. cerevisiae deletion strains, locus YMR307W, strain GAS1, hits give low values 0.123 | S. cerevisiae deletion strains, locus YNL067W, strain RPL9B, hits give low values 0.0497 | S. cerevisiae deletion strains, locus YNL071W, strain lat1, hits give low values 0.14 | S. cerevisiae deletion strains, locus YNL128W, strain TEP1, hits give low values 0.0656 | S. cerevisiae deletion strains, locus YNL209W, strain ssb2, hits give low values 0.126 | S. cerevisiae deletion strains, locus YNL233W, strain BNI4, hits give low values 0.057 | S. cerevisiae deletion strains, locus YNL248C, strain rpa49, hits give low values 0.191 | S. cerevisiae deletion strains, locus YNL307C, strain MCK1, hits give low values 0.0652 | S. cerevisiae deletion strains, locus YNL322C, strain KRE1, hits give low values 0.0484 | S. cerevisiae deletion strains, locus YNR049C, strain mso1, hits give low values 0.0907 | S. cerevisiae deletion strains, locus YNR052C, strain pop2, hits give low values 0.0587 | S. cerevisiae deletion strains, locus YOL006C, strain TOP1, hits give low values 0.117 | S. cerevisiae deletion strains, locus YOL147C, strain pex11, hits give low values 0.0607 | S. cerevisiae deletion strains, locus YOR001W, strain rrp6, hits give low values 0.337 | S. cerevisiae deletion strains, locus YOR061W, strain CKA2, hits give low values 0.0462 | S. cerevisiae deletion strains, locus YOR069W, strain VPS5, hits give low values 0.0488 | S. cerevisiae deletion strains, locus YOR070C, strain gyp1, hits give low values 0.0639 | S. cerevisiae deletion strains, locus YOR080W, strain dia2, hits give low values 0.289 | S. cerevisiae deletion strains, locus YOR083W, strain WHI5, hits give low values 0.102 | S. cerevisiae deletion strains, locus YOR106W, strain vam3, hits give low values 0.0804 | S. cerevisiae deletion strains, locus YOR136W, strain idh2, hits give low values 0.0748 | S. cerevisiae deletion strains, locus YOR144C, strain elg1, hits give low values 0.0617 | S. cerevisiae deletion strains, locus YOR184W, strain ser1, hits give low values 0.0757 | S. cerevisiae deletion strains, locus YOR265W, strain rbl2, hits give low values 0.0762 | S. cerevisiae deletion strains, locus YOR270C, strain vph1, hits give low values 0.0899 | S. cerevisiae deletion strains, locus YOR290C, strain snf2, hits give low values 0.112 | S. cerevisiae deletion strains, locus YOR316C, strain cot1, hits give low values 0.0599 | S. cerevisiae deletion strains, locus YPL051W, strain arl3, hits give low values 0.303 | S. cerevisiae deletion strains, locus YPL055C, strain LGE1, hits give low values 0.0709 | S. cerevisiae deletion strains, locus YPL078C, strain atp4, hits give low values 0.232 | S. cerevisiae deletion strains, locus YPL106C, strain sse1, hits give low values 0.136 | S. cerevisiae deletion strains, locus YPL240C, strain hsp82, hits give low values 0.0981 | S. cerevisiae deletion strains, locus YPL241C, strain CIN2, hits give low values 0.0508 | S. cerevisiae deletion strains, locus YPR119W, strain clb2, hits give low values 0.067 | S. cerevisiae deletion strains, locus YPR163C, strain tif3, hits give low values 0.0698 | S. cerevisiae deletion strains, locus YPR167C, strain met16, hits give low values 0.0645 | S. cerevisiae deletion strains, strain wtn01, hits give low values 0.0644 | S. cerevisiae strains, strain wild type, hits give low values 0.0486
